Drawing on PubChem BioAssay (NCI), this text covers growth for 8 compounds.

About 83,000 compounds went through this panel and 20% of them were active in at least one assay; those are over-represented in the sample as a whole.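 48-hour exposure, single concentration, 96-well plates; percent growth endpoint where 0 means no net growth. Active: below 10.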 Unmarked numbers belong to inactive results. Activity calls are given as the source filed them.

What all share (experiment): NCI-60 one-dose screen, 48 h (100 = growth as untreated, 0 = no growth, -100 = all killed)
Conditions in all cases: 10 µM unless noted

Assay [1] deals with NCI-H23 lung.
Assay [2] has as its system NCI-H226 lung.
Assay [3] concerns NCI-H322M lung.
Assay [4] has as its system HOP-62 NSCLC.
Assay [5] concerns NCI-H460 lung.
Assay [6] has as its system HOP-92 NSCLC.
In assay [7] the test system is NCI-H522 lung.
Assay [8] concerns A549/ATCC NSCLC.
Assay [9] concerns 786-0 renal.
The subject of assay [10] is COLO 205 colon.
For assay [11], the system named is DU-145 prostate.
Assay [12] relates to K-562 leukemia.
Assay [13] deals with MALME-3M melanoma.
Assay [14] concerns MDA-MB-231 breast.
In assay [15] the test system is RXF 393 renal.
In assay [16] the test system is SF-268 CNS.
Assay [17] has as its system SF-295 CNS.
Assay [18] concerns SF-539 CNS.
The subject of assay [19] is UACC-257 melanoma.
The test system of assay [20] is M14 melanoma.

For the compound `CCOC(=O)Cn1c(=O)c2c3ccccc3n(C)c2n2nnc(-c3ccccc3)c12`, the growth was 84.8% in [1]; 76.9% in assay [2]; 120% in assay [3]; 106% in assay [4]; 101% in [5]; 41.1% in [6]. Further, the growth is 86.1% in assay [7]; 159% in [8]; 98% in assay [9]; 116% in assay [10]; 91.8% in assay [11]; 32.8% in [12]. In addition, the growth in assay [13] was 93.5%; in assay [14] it was 79.7%; in assay [15], 119%; in [16], 91%; in assay [17], 115%; in [18], 91.1%. Further, the growth was 109% in [19] and 88.1% in assay [20].

Turning to `COc1cccc(Nc2ccnc3[nH]c4ccc([N+](=O)[O-])cc4c23)c1`, the growth in [1] was 64.5%; in assay [2] it was 48.7%; in assay [3] it was 84.3%; in assay [4], 34.6%; in assay [5], 30.7%; in assay [6], 31.5%. For the same compound, the growth was 30.4% in assay [7]; 37% in assay [8]; 25.7% in assay [9]; 51.7% in assay [10]; 76.9% in assay [11]; 19% in assay [12]. Besides, the growth in assay [13] is 53%; in [14], 60.1%; in assay [15] it was 33.5%; in assay [16] it was 60.7%; in assay [17] it was 45.5%; in [18], 48.9%. Further, the values for the growth in assay [19] and in [20] were 57.4% and 34%, respectively.

Take `O=c1[nH]c(-c2ccc(Cl)cc2)cn1-c1ccc(-n2cc(-c3ccc(Cl)cc3)[nH]c2=O)cc1`: the growth in assay [1] is 95.9%; in assay [2], 91.1%; in [3] it was 115%; in [4], 99.8%; in [5] it was 115%; in assay [6], 99.1%. Also, the growth in assay [7] is 112%; in assay [8], 93.4%; in assay [9], 96.4%; in assay [10], 111%; in assay [11], 108%; in [12], 113%. For the same compound, the growth was 97.9% in assay [13]; 94.7% in assay [14]; 113% in [15]; 109% in assay [16]; 101% in assay [17]; 104% in assay [18]. The results for the growth in assay [19] and in assay [20] were 101% and 99.2%, respectively.

Consider `C=CC(=O)NCCOc1cccc(Nc2cc(NCCCNC(=O)C3CCC3)c(Br)cn2)c1`, for which the growth in [1] is -25.8% (active); in [2], -14.1% (active); in [3] it was -6.07% (active); in assay [4] it was -22.4% (active); in assay [5] it was -18% (active); in [6], -28.5% (active). For the same compound, the growth was -19.3% (active) in [7]; -16.7% (active) in assay [8]; -35.7% (active) in assay [9]; -42.7% (active) in [10]; 8.96% (active) in [11]; 9.43% (active) in [12]. Moreover, the growth in assay [13] was -19% (active); in assay [14], -25.6% (active); in assay [15] it was -77% (active); in assay [16], -25.3% (active); in assay [17] it was 2.75% (active); in assay [18], -58.3% (active). Moreover, the growth in assay [19] was -11.6% (active); in assay [20], -18.7% (active).

`Cn1cc(C(=O)c2nc(-c3c[nH]c4ccc(Br)cc34)no2)c2cc(Br)ccc21`: the growth in [1] was 83%; in [2], 102%; in [3] it was 73.4%; in [4], 78.4%; in assay [5], 12.5%; in [6], 83.9%. Moreover, the growth in [7] was 84.2%; in [8] it was 32.1%; in assay [9], 99.4%; in assay [10], 93.3%; in [11] it was 3.08% (active); in assay [12] it was 37.7%. For the same compound, the growth in assay [13] was 43.7%; in assay [14] it was 45.9%; in assay [15] it was 96.4%; in [16], 55.9%; in assay [17], 88.4%; in assay [18] it was 88.7%. Besides, the growth was 109% in assay [19] and 47% in assay [20].

Consider `Cn1cc(-c2nonc2-c2c[nH]c3ccccc23)c2ccccc21`, for which the growth was 29.7% in assay [1]; 44.5% in [2]; 33.9% in assay [3]; 14.3% in assay [4]; 4.95% (active) in assay [5]; 5.1% (active) in assay [6]. Besides, the growth was -5.43% (active) in assay [7]; 18.3% in assay [8]; 23% in [9]; -22.7% (active) in assay [10]; 17.4% in assay [11]; 5.23% (active) in [12]. For the same compound, the growth is 42.9% in assay [13]; 0.833% (active) in assay [14]; -3.69% (active) in [15]; 25.8% in assay [16]; 8.43% (active) in [17]; -35.4% (active) in assay [18]. For the same compound, the growth is 33.2% in assay [19] and 7.06% (active) in [20].

As to `C#CCn1cnc2c(Nc3cccc(NC(=O)CCl)c3)ncnc21`, the growth in assay [1] was 38.1%; in assay [2] it was 51.4%; in assay [3], 81.1%; in [4] it was 43.5%; in assay [5], 21.8%; in assay [6], 35.3%. For the same compound, the growth in assay [7] is -19.1% (active); in assay [8], 44.8%; in assay [9] it was 49.2%; in assay [10], 18.6%; in [11], 43.6%; in assay [12], 13.2%. Moreover, the growth in assay [13] was 34.4%; in assay [14] it was 18.4%; in assay [15], 54.6%; in assay [16] it was 35.3%; in [17], 59.7%; in assay [18], 45.4%. For the same compound, the growth in assay [19] is 28.4%; in [20], 24.4%.

As for `CCOc1ccc(/C=N\N=C\c2ccc(OCC)cc2)cc1`, the growth in [1] is 79.5%; in assay [2] it was 89.1%; in assay [3], 99.1%; in assay [4], 93%; in assay [5], 51.7%; in assay [6], 84.4%. Also, the growth in assay [7] is 51.9%; in assay [8], 94.2%; in [9] it was 105%; in assay [10], 96.6%; in assay [11], 17%; in assay [12] it was 86.7%. In addition, the growth in [13] is 115%; in assay [14], 83.6%; in assay [15], 84.9%; in assay [16], 94%; in assay [17], 95.9%; in [18], 96.4%. In addition, the results for the growth in assay [19] and in assay [20] were 99% and 85.3%, respectively.
